# Results published in PubChem BioAssay (NCATS).
# Results filed as inconclusive are left out. A number with no mark means an inactive call. Calls follow the shape of the dose curve; as a rule, active = well fitted inhibition curve with a large enough effect; inconclusive = small, poorly fitted or top-dose-only effect; inactive = no such curve, though single readings can be large or run the other way.
# Experiment: Counterscreen for APE1 Inhibitors: Fluorescent Dye Displacement Validation Assay (AID 1707);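 also: plate controls were ThO with dsDNA and no compound for no effect and ThO without dsDNA for full effect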
# Details: fluorescent dye displacement from DNA; series mostly up to 57.1 µM; activity change, negative = inhibition: at the top concentration
# Text: In order to distinguish true inhibitors of DNA-processing enzymes from promiscuous DNA-binding compounds among screening assay hits, we developed a homogeneous and miniaturized assay based on fluorescent dye displacement test as originally described by Tse and Boger (Accounts of Chemical Research (2004) 37: 61-69). The assay is based on the strong enhancement of fluorescence when Thiazole Orange (ThO) binds to double-stranded DNA: conversely, in the presence of a DNA-binding compound, Thiazole Orange is displaced from the DNA and its fluorescence is reduced.
# Buffer. 50 mM Tris-HCl (pH7.5) containing 50mM NaCl, 2 mM MgCl2, and 0.01% Tween-20.
# Buffer containing 250 nM ThO in columns 3 and 4 as negative control (no dsDNA).
# Reaction mixture: 250 nM ThO and 50 nM dsDNA at final concentration dispensed throughout the plate: in columns 1, 2, 5-48. Column 1 is neutral (100% activity).
# 5''TAMRA- TC ACC FTC GTA CGA CTC
# 3'' AG TGG GAG CAT GCT GAG
# where F denotes tetrahydrofuran.
# Control: Pintool transfer of control compound WB64 (W4761, Sigma-Aldrich) to column 2 of all assay plates as a two-fold 16-point dilution in duplicate (concentration range 5.75 uM - 0.175 nM).
# Four uL of reaction mixtures were dispensed to 1536-well Greiner black solid bottom plates. Compounds (23 nL) were transferred […] in order to measure the endpoint fluorescence using 480 nm excitation and 540 nm emission fluorescence protocol.
row,SMILES,"activity change, negative = inhibition"
1,CCN1CCCC1CNC(=O)c1cc(S(N)(=O)=O)ccc1OC (stereo unspecified),1.04%
2,CC1=C(C(=O)O)N2C(=O)[C@@H](NC(=O)C(N)c3ccccc3)[C@H]2SC1 (stereo partly specified),2.93%
3,NC(=O)c1cccc(N)c1,2.02%
4,CC(C)NCC(O)c1ccc(NS(C)(=O)=O)cc1 (stereo unspecified),0.598%
5,O=C(O)C1CCCN(CCC=C(c2ccccc2)c2ccccc2)C1 (stereo unspecified),1.87%
6,CC(=O)[C@H]1CC[C@H]2[C@@H]3CCC4=CC(=O)CC[C@]4(C)[C@H]3CC[C@]12C,-1.94%
7,OCc1ccc(-c2nn(Cc3ccccc3)c3ccccc23)o1,-3.81%
8,Nc1nc(N)c2nc(CNc3ccc(C(=O)NC(CCC(=O)O)C(=O)O)cc3)cnc2n1 (stereo unspecified),-2.42%
9,CC(C)(C)NC(=O)[C@H]1CC[C@H]2[C@@H]3CC[C@H]4NC(=O)C=C[C@]4(C)[C@H]3CC[C@]12C,0.705%
10,Cc1ccc(S(=O)(=O)N[C@@H](Cc2ccccc2)C(=O)CCl)cc1,-0.221%
11,CCN(CC)CC#CCOC(=O)C(O)(c1ccccc1)C1CCCCC1 (stereo unspecified),-0.753%
